The source of these data is PubChem BioAssay (EPA / NIEHS).

Activity calls are given as the source filed them. Rule for the calls: active = hit-call score of the fitted dose curve at least 0.9, where 1 is the maximum; inactive = score below 0.9.

Assay [1] concerns the target Transcription factor E2F1 (Homo sapiens) (UniProt Q01094). Put plainly: ATG_E2F_CIS: Attagene CIS-FACTORIAL HepG2 Assay for human E2F Transcription Factor 1 (AID 2282935). Conditions: HepG2 Attagene cis-reporter, E2F reporter RNA transcripts; actives raise or lower the signal. The gist of the method: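 In this cis-factorial format, endogenous factor activity drives transfected reporters in HepG2; transcripts collected at 24 h are quantified by fluorescence after RT-PCR and capillary separation.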

Assay [2] is described as follows: ATG_E_Box_CIS: Attagene CIS-FACTORIAL HepG2 Assay for human Enhancer Box (E-box) (AID 2282936). The settings on record: HepG2 E-box cis-reporter transcription, actives raise or lower the signal. The gist of the method:
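Measured 24 h post-dosing in HepG2 cells transfected with multiple cis-regulated reporter units, signal being reporter mRNA induction detected by fluorescent RT-PCR with capillary electrophoresis; gain or loss fitted against DMSO.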

Assay [3] can be described thus: ATG_M_61_CIS: Attagene CIS-FACTORIAL HepG2 Assay for M61 Transcription Factor (Internal Marker) (AID 2282937). Conditions: HepG2 Attagene CIS-FACTORIAL M61 internal marker reporter; actives raise or lower the signal. The method in brief:
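HepG2 cells transiently transfected with cis-element-driven multiple reporter transcription units, dosed for 24 h. Reporter mRNA measured by RT-PCR, 6-FAM primer-extension labelling, HpaI digestion and capillary electrophoresis; bidirectional fit versus DMSO baseline.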

Assay [4] in a line: ATG_EGR_CIS: Attagene CIS-FACTORIAL HepG2 Assay for human Early Growth Response 1 (EGR1) (AID 2282938). Conditions: HepG2 Attagene CIS-FACTORIAL EGR reporter mRNA; actives raise or lower the signal. The method in brief:
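HepG2 cells transiently transfected with cis-promoter-driven multiplexed reporter transcription units; reporter mRNA measured 24 h after compound dosing by RT-PCR, 6-FAM primer extension, HpaI digestion and capillary electrophoresis. Bidirectional fit versus DMSO baseline.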

Assay [5] in a line: ATG_M_19_CIS: Attagene CIS-FACTORIAL HepG2 Assay for M19 Transcription Factor (Internal Marker) (AID 2282939). Conditions: HepG2 Attagene CIS-FACTORIAL M19 internal marker reporter; actives raise or lower the signal. The method in brief:
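Following a 24 h exposure, RNA from transfected HepG2 cells was reverse-transcribed, PCR-amplified with reporter-specific primers, end-labelled with 6-FAM and HpaI-digested before capillary separation. Values represent gain or loss versus DMSO.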

Assay [6] in a line: ATG_ERE_CIS: Attagene CIS-FACTORIAL HepG2 Assay for Estrogen Response Element (ERE) (AID 2282940). The settings on record: HepG2 ERE cis-reporter, Attagene RNA transcript; actives raise or lower the signal. The gist of the method:
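HepG2, transient cis-reporter units, 24 h exposure. RNA isolated, oligo(dT) RT, reporter-specific PCR, FAM extension, HpaI cut, CE detection. Gain/loss-of-signal vs DMSO.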

Assay [7] deals with Hepatocyte nuclear factor 3-beta (Homo sapiens) (UniProt Q9Y261). As to the kind of experiment: ATG_FoxA2_CIS: Attagene CIS-FACTORIAL HepG2 Assay for human Forkhead box A2 (FOXA2) (AID 2282942). The settings on record: HepG2 cis-reporter transcription factor activity, 24 h; actives raise or lower the signal. The gist of the method:
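HepG2 cells transiently transfected with multiple cis-regulated reporter transcription units, dosed for 24 h. Reporter mRNA measured by RT-PCR, 6-FAM labelling, HpaI digestion and capillary electrophoresis; bidirectional fitting against DMSO baseline.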

The nature of assay [8]: ATG_FoxO_CIS: Attagene CIS-FACTORIAL HepG2 Assay for human Forkhead box O (FoxO) (AID 2282943). Conditions: HepG2 Attagene cis-reporter, FoxO element, mRNA; actives raise or lower the signal. The gist of the method:
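HepG2 cells transiently transfected with cis-promoter-driven multiple reporter transcription units; 24 h after chemical dosing, reporter mRNA quantified by RT-PCR, fluorescent primer extension, HpaI digestion and capillary electrophoresis. Bidirectional fitting versus DMSO baseline.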

The nature of assay [9]: ATG_GATA_CIS: Attagene CIS-FACTORIAL HepG2 Assay for human GATA Binding Protein (AID 2282944). Conditions: HepG2 GATA cis-element reporter, Attagene multiplex mRNA; actives raise or lower the signal. The method in brief:
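DMSO serves as negative control and baseline for bidirectional fitting of reporter mRNA changes. HepG2 cells bearing transiently transfected cis-promoter reporters were exposed 24 h; transcripts detected via RT-PCR and capillary electrophoresis.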

Assay [10] in a line: ATG_Ets_CIS: Attagene CIS-FACTORIAL HepG2 Assay for human Erythroblast Transformation Specific (ETS) (AID 2282941). The settings on record: HepG2 ETS cis-reporter transcription, actives raise or lower the signal. The method in brief:
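RT-PCR/capillary electrophoresis fluorescence read-out of reporter mRNA; HepG2 transient multi-reporter transfection; 24 h compound exposure; gain or loss of signal fitted bidirectionally relative to DMSO.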

Sequence of Hepatocyte nuclear factor 3-beta (Homo sapiens) (Q9Y261 whole entry, looked up): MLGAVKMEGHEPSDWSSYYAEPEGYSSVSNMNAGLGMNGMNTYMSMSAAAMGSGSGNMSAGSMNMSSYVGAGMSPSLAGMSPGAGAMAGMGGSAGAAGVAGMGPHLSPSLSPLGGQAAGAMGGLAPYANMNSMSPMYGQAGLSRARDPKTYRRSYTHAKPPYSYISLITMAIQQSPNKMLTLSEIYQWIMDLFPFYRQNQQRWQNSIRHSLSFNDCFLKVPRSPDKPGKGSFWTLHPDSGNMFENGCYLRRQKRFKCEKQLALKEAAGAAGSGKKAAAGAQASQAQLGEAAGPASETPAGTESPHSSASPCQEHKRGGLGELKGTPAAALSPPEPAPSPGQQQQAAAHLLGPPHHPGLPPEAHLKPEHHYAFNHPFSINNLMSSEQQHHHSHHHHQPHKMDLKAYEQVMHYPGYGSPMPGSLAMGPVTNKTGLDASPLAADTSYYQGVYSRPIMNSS
Sequence of Transcription factor E2F1 (Homo sapiens) (Q01094 whole entry, looked up): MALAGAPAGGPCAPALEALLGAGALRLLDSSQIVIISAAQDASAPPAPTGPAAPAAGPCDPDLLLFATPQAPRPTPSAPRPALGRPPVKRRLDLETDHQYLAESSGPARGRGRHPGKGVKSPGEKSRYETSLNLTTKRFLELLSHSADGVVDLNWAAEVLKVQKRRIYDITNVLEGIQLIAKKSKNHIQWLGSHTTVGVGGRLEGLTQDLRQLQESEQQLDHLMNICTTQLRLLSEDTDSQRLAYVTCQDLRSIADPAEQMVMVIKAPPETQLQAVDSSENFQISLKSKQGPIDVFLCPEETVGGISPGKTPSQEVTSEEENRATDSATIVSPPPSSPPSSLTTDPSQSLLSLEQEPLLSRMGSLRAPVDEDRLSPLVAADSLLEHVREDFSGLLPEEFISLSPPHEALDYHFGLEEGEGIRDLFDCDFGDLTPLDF

`CCCCCCCC1CCCC1=O` (configuration not stated): the outcome in assay [1], in assay [2], in assay [3], in assay [4], in assay [5] and in assay [6] was inactive. In addition, the result in assay [7], in [8] and in [9] was inactive.

As for `CCCCCCCCOC(=O)c1ccc(O)cc1`, the compound was called inactive in assay [1], in assay [2], in assay [3], in [4], in assay [5] and in assay [10]. Besides, the call in assay [7], in assay [8] and in assay [9] was inactive.

On to `COc1ccc(C(C)=O)cc1`, for which the call in [1], in assay [2], in assay [3], in assay [4], in [5] and in [6] was inactive. The result in assay [8] and in assay [9] was inactive.

`CCC(C)COC(=O)CC(C)C` (configuration not stated): the compound was called inactive in assay [1], in assay [2], in assay [3], in assay [4], in [5] and in [6]. Further, the call in [7] and in assay [9] was inactive.

The term AC50 denotes the concentration at which the activity in the assay is half-maximal. Take `C[C@H](CCC(=O)O)[C@H]1CC[C@H]2[C@@H]3CC[C@@H]4C[C@H](O)CC[C@]4(C)[C@H]3CC[C@]12C`: the half-maximal activity concentration (AC50) is 25.3 µM (active) in assay [1], 64.2 µM (active) in assay [2], 25.2 µM (active) in assay [4] and 169 µM (active) in [5]. The result in assay [3], in assay [6], in assay [8] and in assay [9] was inactive.

Turning to `CC1=CCC(=C(C)C)CC1`, the call in [1], in assay [2], in assay [3], in [4], in assay [5] and in assay [10] was inactive. Besides, the call in assay [7], in assay [8] and in assay [9] was inactive.

As to `C=C1CC/C=C(\C)CC[C@@H]2[C@@H]1CC2(C)C`, the call in assay [1], in [3], in assay [4], in assay [5], in assay [10] and in [7] was inactive. In addition, the call in assay [8] and in assay [9] was inactive. In assay [2], the AC50 is 94.9 µM (active).

`CCCc1ccc(N)cc1`: the outcome in assay [1], in [2], in assay [3], in [4], in assay [5] and in [6] was inactive. For the same compound, the result in [7], in [8] and in assay [9] was inactive.

For `CCC(C)(C)C1CCC(=O)CC1`, the outcome in assay [1], in assay [2], in [3], in assay [4], in assay [5] and in [10] was inactive. Besides, the call in assay [7] and in [8] was inactive.

On to `O=C1OC2(c3ccc(O)cc3Oc3cc(O)ccc32)c2ccccc21`, for which the compound was classed as inactive in assay [1], in [2], in assay [3], in assay [4], in assay [5] and in assay [10]. In addition, the compound was called inactive in assay [7], in [8] and in [9].

As to `CC(C)(C)C1CCC(O)CC1` (configuration not stated), the call in assay [1], in assay [2], in assay [3], in [4], in [5] and in assay [10] was inactive. Also, the compound was called inactive in assay [7], in assay [8] and in assay [9].

For `CC(=O)OC/C=C(C)/C=C/C=C(C)/C=C/C1=C(C)CCCC1(C)C`, the outcome in [1], in [2], in [3], in assay [5], in assay [10] and in assay [7] was inactive. For the same compound, the call in assay [8] was inactive. Besides, the AC50 in [4] was 122 µM (active).

As to `CCCCN(CCCC)CCCCCCN(CCCC)CCCC`, the compound was classed as inactive in [1], in assay [2], in assay [3], in assay [4], in assay [5] and in assay [10]. Besides, the outcome in assay [7], in [8] and in assay [9] was inactive.

For the compound `C=C(C)C(=O)OCCOCCOC(=O)C(=C)C`, the compound was classed as inactive in assay [1], in assay [2], in assay [3], in assay [4], in assay [5] and in assay [6]. Also, in assay [9], the compound was called inactive.

Turning to `OC[C@H]1O[C@@H](O[C@H]2[C@H](O)[C@@H](O)[C@H](O)O[C@@H]2CO)[C@H](O)[C@@H](O)[C@H]1O`, the result in assay [1], in [2], in assay [3], in [4], in [5] and in assay [10] was inactive. The call in assay [7], in assay [8] and in assay [9] was inactive.

On to `COc1ccccc1NC(=O)CC(C)=O`, for which the compound was classed as inactive in assay [1], in [2], in assay [3], in assay [4], in assay [5] and in assay [10]. The compound was classed as inactive in assay [7] and in assay [9].

Regarding `CCCCCCC(O)CCOC(C)=O` (configuration not stated), the compound was called inactive in [1], in assay [2], in assay [3], in assay [4], in assay [5] and in [10]. For the same compound, the result in assay [7] and in [9] was inactive.

With `OCC=Cc1ccccc1`, the outcome in assay [1], in assay [2], in assay [3], in assay [4], in assay [5] and in [10] was inactive. Further, the outcome in assay [7] and in assay [9] was inactive.
